Reference: PubChem BioAssay (NCI)
The panel holds about 79,000 compounds, 15% with a hit somewhere; the sample as a whole holds those more often. Activity calls are given as the source filed them. Cut-off read from the data, not from the text of the source: active = growth inhibition above about 70%; inactive = the rest.

How the values were obtained:
[1] = NCI Yeast Anticancer Drug Screen. Data for the rad50 strain (AID 155);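 note: 0% = growth of vehicle-only cultures of the same strain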; details: S. cerevisiae rad50 strain growth inhibition, stronger effect = higher value
Outline: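 Yeast carrying a defined DNA repair defect were exposed to test compounds, and growth was compared with vehicle-treated controls to give percent inhibition.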

[2] = NCI Yeast Anticancer Drug Screen. Data for the mec2-1 strain (AID 157); details: S. cerevisiae mec2-1 strain, stronger effect = higher value
Outline: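 Vehicle-treated cultures served as reference for growth inhibition of compound-exposed mec2-1 yeast.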

[3] = NCI Yeast Anticancer Drug Screen. Data for the sgs1 mgt1 strain (AID 161);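 note: 0% = growth of cultures given vehicle only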; details: S. cerevisiae sgs1 mgt1 strain, stronger effect = higher value
Outline: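 Inhibition of yeast growth, normalised to vehicle-treated controls, is reported for a strain bearing genetic alterations in DNA damage repair.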

[4] = NCI Yeast Anticancer Drug Screen. Data for the cln2 rad14 strain (AID 165);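 note: 0% = growth equal to vehicle treated cultures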; details: S. cerevisiae cln2 rad14 strain, stronger effect = higher value
Outline: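 Each compound was tested on cln2 rad14 yeast. Inhibition of growth was calculated against vehicle-exposed controls.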

[5] = NCI Yeast Anticancer Drug Screen. Data for the bub3 strain (AID 167); details: S. cerevisiae bub3 mutant strain, stronger effect = higher value
Outline: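 Compounds were applied to a genetically altered yeast strain carrying a cell-cycle control defect. Growth inhibition was scored against vehicle-treated controls.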

[6] = NCI Yeast Anticancer Drug Screen. Data for the mlh1 rad18 strain (AID 175); details: S. cerevisiae mlh1 rad18 strain growth inhibition, stronger effect = higher value
Outline: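 Vehicle-treated cultures served as the reference for growth inhibition in a yeast strain carrying DNA damage repair alterations exposed to each compound.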

[7] = at 5.0 µM (retest, dose inferred, filed as 0.5)
[8] = at 50.0 µM (retest, dose inferred, filed as 5.0)

Measured: growth inhibition

O=C1CSC(=S)N1Cc1ccncc1
inactive: [1]; [7] 2% | [1]; [8] 38% | [1]; at 50.0 µM 39.1% | [2]; [7] -14% | [2]; [8] 37% | [2]; at 50.0 µM 40.9% | [3]; [7] -8% | [3]; [8] 25% | [3]; at 50.0 µM 57.5% | [4]; [7] 24% | [4]; [8] 31% | [4]; at 50.0 µM 18.6% | [5]; [7] 12% | [5]; [8] 29% | [5]; at 50.0 µM 65.5% | [6]; [7] -16% | [6]; at 50.0 µM 39.3%
active: [6]; [8] 71%

ClCc1ccc(OCc2ccccc2)c(OCc2ccccc2)c1
inactive: [1]; [7] 4% | [1]; [8] 51% | [2]; [7] 2% | [2]; [8] 67% | [2]; at 50.0 µM 62.3% | [3]; [7] 4% | [4]; [7] 0% | [4]; [8] 48% | [5]; [7] 6% | [6]; [7] 17%
active: [1]; at 50.0 µM 79% | [3]; [8] 87% | [3]; at 50.0 µM 89.2% | [4]; at 50.0 µM 82.3% | [5]; [8] 77% | [5]; at 50.0 µM 87.2% | [6]; [8] 87% | [6]; at 50.0 µM 94.2%

Clc1ncccc1-n1cccc1/C=N\N=C/c1cccn1-c1cccnc1Cl
inactive: [1]; [7] 5% | [1]; at 50.0 µM 7.25% | [2]; [7] 5% | [2]; at 50.0 µM 6.3% | [3]; [7] 8% | [3]; at 50.0 µM -10.6% | [4]; [7] 4% | [4]; at 50.0 µM 30.4% | [5]; [7] 6% | [5]; at 50.0 µM -4.95% | [6]; [7] -1% | [6]; at 50.0 µM 21.7%
active: [1]; [8] 98% | [2]; [8] 98% | [3]; [8] 94% | [4]; [8] 93% | [5]; [8] 97% | [6]; [8] 99%

COc1ccc(/C=C2/C(=O)N(C(=O)c3ccccc3O)N=C2C)cc1OC
active: [5]; [8] 81% | [5]; at 50.0 µM 76.5% | [6]; [8] 79%
inactive: [1]; [7] 13% | [1]; [8] 69% | [1]; at 50.0 µM 66.7% | [2]; [7] -1% | [2]; [8] 59% | [2]; at 50.0 µM 52.9% | [3]; [7] 7% | [3]; [8] 61% | [3]; at 50.0 µM 47.4% | [4]; [7] 22% | [4]; [8] 62% | [4]; at 50.0 µM 56.5% | [5]; [7] 17% | [6]; [7] 15% | [6]; at 50.0 µM 54.6%
